Assay outcomes as filed in PubChem.
Only some compounds are listed: those with a hit (about 12% of all), similar ones and a draw of the others.
Pf growth 48h – inhibits P. falciparum growth in the first generation, 48 h. Potency, µM (series often up to 28.7 µM), without a hit: at the highest dose activity change, negative = inhibition, hits mostly inhibitors. 5.9% of 310,000 active. P. falciparum luciferase growth in erythrocytes, 48 h; also: % is scaled to controls: 0 for no effect and ±100 for the full control effect
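A one-generation exposure of luciferase-tagged malaria parasites in RPMI 1640/Albumax erythrocyte culture, 37 C and 5% CO2. Inhibition is inferred from decreased luminescence after adding detection reagent.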
HCV inhibitor – inhibitors of hepatitis C virus infection. AID 651820. Potency, µM (highest dose often 41.8 µM), without a hit: at the highest dose activity change, negative = inhibition, hits mostly inhibitors. 3.4% of 340,000 active. Huh7.5.1 HCVcc-Cre infection, luciferase reporter, 44 h; also: % is scaled to controls: 0 for no effect and ±100 for the full control effect
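Luciferase read-out (15 sec integration) after a 15 min room-temperature substrate step quantifies HCVcc-Cre infection. Cells, 1,000 per well, had compound added 4 h post-plating, then virus at ~0.5 moi, and were cultured 44 h.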
Pf growth 96h – P. falciparum growth inhibition at 96 hour, primary screen for plastid delayed-death inhibitors | P. falciparum luciferase reporter growth, 96 h | Potency, µM (highest dose often 28.7 µM), for inactives: top-dose activity change, negative = inhibition, hits mostly inhibitors | 6.9% of 320,000 active; also: % is scaled to controls: 0 for no effect and ±100 for the full control effect
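Luminescence readout: decreased luciferase signal marks inhibited growth of reporter-expressing P. falciparum in infected red cells (2% hematocrit, 0.05% parasitemia final), exposed to compound two generations (96 h, 37 C, 5% CO2).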
AMA1 RON2 block – disrupts binding of P. falciparum AMA1 to RON2; Potency, µM (titrated, usually from 58.2 µM), inactives show top-dose activity change, negative = inhibition, most hits filed as inhibitors; AlphaScreen AMA1-biotinylated RON2 peptide binding; 0.2% of 360,000 active;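 also: 0% = vehicle wells and -100% = peptide control; nearly all actives have a fitted effect of over 45% in size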
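AMA1 (3D7) with his tag at 25 nM final met compounds first, then biotinylated RON2 peptide at 25 nM; detection used donor plus acceptor beads, 10 µg/mL apiece, read by AlphaScreen after 30 min at room temperature.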
NS1 function inh – blocks influenza NS1 protein function | Potency, µM (top dose mostly 46.1 µM), for the others: at the top dose activity, positive = more growth | 0.4% of 270,000 active | AID 2326; calls by dose curve; also: actives are rising curves; nearly all actives have a fitted effect of over 50% in size
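Read-out: OD600 growth recovery of NS1-expressing budding yeast. Cells grown overnight at 30C in -URA glucose medium, washed, resuspended and diluted 1:100 in 2% galactose assay medium, pH 6.0. Same strain lacking NS1 served as positive control.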
SARS PLP yeast – inhibitors of SARS-CoV papain-like protease in yeast. S. cerevisiae expressing SARS-CoV PLpro, growth rescue. Potency, µM (doses to about 32.9 µM), for inactives: at the highest dose activity, positive = growth rescue, hits mostly activators. 0.19% of 330,000 active; calls by dose curve; also: 0% is about no effect; nearly all actives have a fitted effect of over 55% in size
The depositor's hits bear a star; [ ] = another dose, or the depositor's remark. Unless noted, calls follow the shape of the dose curve; as a rule, active = well fitted curve in the direction sought with a large enough effect; inconclusive = small, poorly fitted or top-dose-only effect, or another doubt; inactive = no such curve, though single readings can be large; an effect the other way counts as inactive or inconclusive. Potency is read from the fitted curve at half-maximal effect.

Results for O=C(Cc1ccccc1)Nc1ccc(NC(=O)c2ccccc2)c(Cl)c1 ?
Pf growth 48h: 0%; HCV inhibitor: -21%; Pf growth 96h: inconclusive; AMA1 RON2 block: 0%; NS1 function inh: 20%; SARS PLP yeast: -5%

Results for CN1CCC(N(C)C(=O)/C(C#N)=C/c2ccc(OC(F)F)cc2)CC1 ?
Pf growth 48h: -8%; HCV inhibitor: 14%; Pf growth 96h: -1%; AMA1 RON2 block: 8%; NS1 function inh: -1%; SARS PLP yeast: -1%

How did Cc1ccc(Nc2nc(N)nc(CN3CCN(Cc4ccc5c(c4)OCO5)CC3)n2)cc1Cl do in these assays?
Pf growth 48h: inconclusive; HCV inhibitor: 32µM*; Pf growth 96h: 101%[5.75 µM]; AMA1 RON2 block: -18%; NS1 function inh: 17%; SARS PLP yeast: 7%

Results for Cc1cc(C(=O)CN2C(=O)C(=O)N(Cc3ccccc3)C2=O)c(C)n1Cc1ccccc1 ?
HCV inhibitor: -25%; AMA1 RON2 block: -3%[11.6 µM]; SARS PLP yeast: -4%

How did CC(=O)n1cc([C@H]2C=C(C(=O)N3CCN(Cc4ccccc4)CC3)O[C@@H](OCCCCO)C2)c2ccccc21 do in these assays?
Pf growth 48h: inconclusive; HCV inhibitor: 10%; Pf growth 96h: 5.2µM*; AMA1 RON2 block: -9%; NS1 function inh: -6%; SARS PLP yeast: -1%

What do the screens show for `COc1cc2nc(=S)n3[nH]c(CCn4nc(C)cc4C)nc3c2cc1OC`?
Pf growth 48h: 2.9µM*; HCV inhibitor: -11%; Pf growth 96h: -10%; AMA1 RON2 block: 16%; NS1 function inh: -3%; SARS PLP yeast: 3%

What do the screens show for `COc1cc(C(=O)OCCc2cc3ccccc3c(=O)o2)cc(OC)c1OC`?
Pf growth 48h: inconclusive; HCV inhibitor: 3.5µM*; Pf growth 96h: inconclusive; AMA1 RON2 block: 0%; SARS PLP yeast: 2%

How did CCOC(=O)c1ccc(N2C(=O)[C@@H](c3ccccc3)[C@H]2c2ccccc2)cc1 do in these assays?
Pf growth 48h: 10µM*; HCV inhibitor: -6%; Pf growth 96h: inconclusive; AMA1 RON2 block: -5%; SARS PLP yeast: -16%

How did Cc1ccc(C(=O)NCc2nnc(SCC(=O)Nc3ccccc3)n2C)cc1 do in these assays?
Pf growth 48h: 32%; HCV inhibitor: inconclusive; Pf growth 96h: 3%; AMA1 RON2 block: -3%; NS1 function inh: 0%; SARS PLP yeast: 13%

Results for CC(C)(C)C(=O)Nc1ccc(C(=O)CSc2nnc(C3CC3)n2C2CC2)cc1 ?
Pf growth 48h: 4%; HCV inhibitor: -5%; Pf growth 96h: -24%; AMA1 RON2 block: -3%; SARS PLP yeast: 1%

What do the screens show for `COc1cc(OC)c(CN2CCN(c3ccc(F)cc3)CC2)cc1Br`?
HCV inhibitor: 9%; Pf growth 96h: 0%; AMA1 RON2 block: inconclusive; NS1 function inh: -9%; SARS PLP yeast: 5%

Results for O=C(Nc1ccccc1N1CCOCC1)C1CCCO1 (configuration not stated) ?
HCV inhibitor: 13%; AMA1 RON2 block: 11%[11.6 µM]; SARS PLP yeast: -1%

What do the screens show for `CCCC[C@]12Cc3ccccc3C(O1)c1c(cc(-c3ccccc3)oc1=O)O2`?
Pf growth 48h: 0.43µM*; Pf growth 96h: 1.5µM*; NS1 function inh: -67%; SARS PLP yeast: -17%[6.58 µM]

Results for Cc1c(C)c2cc3c(C)coc3cc2oc1=O ?
Pf growth 48h: 34%; HCV inhibitor: -3%; Pf growth 96h: 5.2µM*; AMA1 RON2 block: 12%; NS1 function inh: 0%; SARS PLP yeast: -2%
